An excerpt weighted towards active compounds, which were near 12% of everything screened.
Sfp PPTase inh: Sfp phosphopantetheinyl transferase inhibition. Q9F4F7. Biochemical Sfp PPTase activity, qHTS. AID 1490. Potency, µM, usual class: inhibitors. hit rate 3.5% among 310,000;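 note: the enzyme is Sfp with the accession as filed and its product quenches rhodamine fluorescence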
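Fluorescence-quenching assay with 15 nM Sfp, 5 uM rhodamine-CoA and 12.5 uM BHQ-2-labelled ybbR peptide in pH 7.6 Hepes/MgCl2 buffer. Enzyme was pre-incubated with compound for 15 min at room temperature. Rate was taken from the 30-min fluorescence change (525/598 nm).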
ALDH1A1 block: ALDH1A1 (human) enzyme inhibition. P00352. Purified ALDH1A1, NADH fluorescence, propionaldehyde substrate. Potency, µM (top dose mostly 75.3 µM), usual class: inhibitors. hit rate 7.3% among 220,000; active = well fitted inhibition curve with a large enough effect, not every such curve was filed as active; inconclusive = small, poorly fitted or top-dose-only effect, or another doubt; inactive = no such curve, though single readings can be large or run the other way
VP16 counter: inhibits Gal4-VP16 luciferase reporter, ROR gamma counter-screen; AID 2546; Drosophila S2 Gal4-VP16 UAS-luciferase, luminescence, 20 h; Potency, µM (top dose mostly 53.6 µM), hits mostly inhibitors; hit rate 3.5% among 310,000;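 note: Gal4-VP16 expression switched on by copper sulfate through the metallothionein promoter; nearly all actives have a fitted effect of over 50% in size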
RORgamma inh: ROR gamma (mouse) transcription inhibition; Potency, µM (top dose mostly 53.6 µM), usual class: inhibitors; Drosophila S2 Gal4-RORgamma UAS-luciferase reporter, 20 h; AID 2551; hit rate 5.4% among 310,000; P51450; note: nearly all actives have a fitted effect of over 60% in size
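A Gal4/UAS one-hybrid system in insect cells: metallothionein-promoter Gal4–ROR gamma fusion plus Photinus luciferase reporter. Copper sulfate 700 uM final, 20 hr ambient incubation, luminescent detection after 10 min with reagent.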
PLK1 PBD block: PLK1 (human) polo-box domain binding inhibition; Potency, µM, usual class: inhibitors; AID 720504; hit rate 2.8% among 360,000; P53350; Plk1 PBD binding of FITC phosphopeptide, fluorescence polarization; note: series mostly up to about 57 µM; nearly all actives have a fitted effect of over 65% in size
Target sequence (P53350 whole entry, looked up, the tested form may be a part): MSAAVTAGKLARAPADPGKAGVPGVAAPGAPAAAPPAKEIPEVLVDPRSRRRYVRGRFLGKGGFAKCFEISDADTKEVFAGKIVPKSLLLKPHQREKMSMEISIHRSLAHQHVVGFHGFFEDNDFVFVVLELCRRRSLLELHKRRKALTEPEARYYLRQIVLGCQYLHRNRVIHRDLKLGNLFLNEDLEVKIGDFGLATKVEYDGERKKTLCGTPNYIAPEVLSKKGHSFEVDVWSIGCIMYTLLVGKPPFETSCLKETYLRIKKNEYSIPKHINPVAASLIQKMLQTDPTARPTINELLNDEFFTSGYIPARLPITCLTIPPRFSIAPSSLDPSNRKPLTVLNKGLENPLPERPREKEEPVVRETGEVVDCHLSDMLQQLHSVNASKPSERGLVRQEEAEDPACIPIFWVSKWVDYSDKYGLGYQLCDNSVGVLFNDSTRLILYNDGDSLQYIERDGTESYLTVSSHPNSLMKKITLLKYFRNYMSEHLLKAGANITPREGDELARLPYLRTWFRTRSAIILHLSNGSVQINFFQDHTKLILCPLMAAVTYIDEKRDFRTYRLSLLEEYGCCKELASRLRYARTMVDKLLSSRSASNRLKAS
Hits are given with their value; 0 = inactive; ? = inconclusive; - = no result given; [ ] = another dose, or the depositor's remark. Unless noted, calls come from the whole dose curve; as a rule, active = well fitted curve in the direction sought with a large enough effect; inconclusive = small, poorly fitted or top-dose-only effect, or another doubt; inactive = no such curve, though single readings can be large; an effect the other way counts as inactive or inconclusive.

SMILES	Sfp PPTase inh	ALDH1A1 block	VP16 counter	RORgamma inh	PLK1 PBD block
CC(C)CC(c1nnnn1C1CCCC1)N1CCN(C(=O)c2ccco2)CC1 (centres undefined)	0	8.91µM	0	0	0
Clc1ccc(OCCSc2nnnn2C2CCCCC2)cc1	0	?	0	?	0
O=C(CCc1nnc2ccc(NCc3ccccc3)nn12)NC1CCCCC1	0	-	0	0	24µM
Cc1ccc(S(=O)(=O)Nc2cc(C(=O)N3CCOCC3)ccc2N2CCCCC2)cc1	0	?	0	0	0
N#Cc1ccc(N2CCOCC2)c([N+](=O)[O-])c1	0	0	0	0	15µM
COC(=O)[C@@]12C[C@@H](CC(=O)NCc3ccc(OC)c(OC)c3)C(=O)N(Cc3ccc4c(c3)OCO4)C1=CCC(C)(C)C2	-	-	-	-	0
CC(=O)Nc1cccc(-c2csc(NCc3ccccc3)n2)c1	40µM	?	0	0	0
O=C1CSc2ccc(C(=O)N3CCCCC3)cc2N1	-	-	-	-	15µM
O=C(CNCCc1ccc(F)cc1)Nc1cc(F)ccc1F	63µM	-	0	0	0
Nc1nc(-c2ccccn2)nc(N)c1Cc1c(F)cccc1Cl	?	0	11.2µM	2.82µM	0
Cc1cc(C)c2c3c(sc2n1)C1(CCSCC1)C(C#N)=C(N)O3	0	25µM	0	?	0
CC[C@@H](Nc1ncnc2nc[nH]c12)C(=O)O	-	0[13.5 µM]	-	-	-
c1cc2cn[nH]c2cc1NC1CCCCCC1	45µM	?	?	?	?
Cc1cc2[nH]c(=O)c(=O)[nH]c2cc1S(=O)(=O)Nc1cccc(F)c1	0	-	0	0	0
Oc1cccc(/C=N/Nc2ncnc3c2ncn3Cc2ccccc2)c1	0	0	0	?	0
O=C(Nc1ccc(F)cc1)Nc1nnc(-c2ccco2)s1	0	0	?	?	0
Cc1nc(C(F)(F)F)ccc1C(=O)N1CCC1(C)C(=O)NS(C)(=O)=O (centres undefined)	-	-	-	-	0
Cn1cc(/C=N/NC(=O)c2ccc(C#N)cc2F)c2ccccc21	0	0	?	5.01µM	0
O=C(NCCc1ccccc1F)c1ccc2c(c1)OCCO2	0	-	0.794µM	0.631µM	?
CCOC(=O)c1cc(-c2ccccc2)sc1NC(=O)C(C)(C)C	0	?	0	0	0
O=C(NNC(=S)NC1CC2C=CC1C2)c1ccncc1 (centres undefined)	0	-	0	0	0
Cc1nc(Cc2nnc(SCC(=O)N3c4ccccc4NC(=O)C3(C)C)o2)cs1	-	-	-	-	0
CC(=O)c1cccc(NC(=O)CC2Oc3ccc(C)cc3NC2=O)c1 (centres undefined)	0	3.2µM	0	0	0
CC1=NN(C(=O)Cc2ccc([N+](=O)[O-])cc2)C(O)(c2cccnc2)C1 (centres undefined)	0	0	0[0.365 µM]	14.1µM	0
Cc1cc2c3c(cccc3n1)C(=O)c1ccccc1-2	0	0	?	?	-
SMILES	Sfp PPTase inh	ALDH1A1 block	VP16 counter	RORgamma inh	PLK1 PBD block
CCOc1ccc(-c2nnc(-c3ccncc3)o2)cc1	0	?	?	13µM	27µM
Cc1cc(C)c(C(N)=O)c(Nc2cccc3ccccc23)n1	0	0	?	2.8µM	0
CC(=O)c1ccc(N2CCN(c3ccc(S(=O)(=O)NCCCN(C)C)cc3[N+](=O)[O-])CC2)cc1	0	19µM	?	0	0
COc1ccc(CN(C(=O)c2nsc(Cl)c2Cl)C(C(=O)NC2CCCC2)c2ccc(C)cc2)cc1 (centres undefined)	0	13µM	0	0	0
CN1C(=O)CC[C@@H]1c1cccnc1	0	0	0	0	-
NNc1nc(Nc2ccc([N+](=O)[O-])cc2)nc(N2CCCCCC2)n1	0	-	15.8µM	?	0
C[C@H]1CN([C@@H](C)CO)C(=O)c2cc(C#CC3CCCC3)cnc2O[C@H]1CN(C)C(=O)Cc1ccccn1	-	-	-	-	0
Cc1cc(C)c2c(=O)n(CC(=O)Nc3ccc(Br)c(C)c3)sc2n1	3.2µM	-	?	13µM	3µM
Cc1ccc([C@H]2C(C#N)=C(N)Oc3cc(C)oc(=O)c32)o1	0	?	?	0	?
COc1ccc(NC(=S)NNC(=O)C2CC2c2ccc(C)cc2)cc1 (centres undefined)	0	2.5µM	0	0	0
CCOC(=O)c1cccc(NC(=S)NCc2ccc(C)cc2)c1	0	?	?	10µM	0
O=c1c(-c2cc(F)cc(F)c2)nc2cnc(N3CCNCC3)nc2n1Cc1cccs1	35.5µM	?	?	2.82µM	-
CCOC(=O)C1(CCCc2ccccc2)CCN(C(=O)CCc2cnccn2)CC1	0	3.98µM	0	0	0
CCc1nc2ccc(C(=O)NCCC(C)C)cn2c1N(CCN(C)C)CC1CC1	-	-	-	-	0
Cc1cc(C)c2c(=O)n(CC(=O)NC3CCCC3)sc2n1	2.8µM	-	?	?	1.9µM
O=C(NC(=S)NCc1ccco1)c1ccccc1	0	0	0	0	0
Cc1ccc2nc(-c3cccc(Br)c3)c(Cc3ccccc3C(F)(F)F)n2c1	-	-	-	-	0
O=C(CN(Cc1ccco1)C(=O)Cn1nnc(-c2ccc(F)cc2)n1)NC1CCCC1	0	0	0	0	0
Cc1cccc(NC(=S)N/N=C/C(C)c2ccccc2)c1C (centres undefined)	79µM	?	7.9µM	1.3µM	?
CCOC(=O)CSc1nnc(CSc2nc(C)cc(C)n2)n1Cc1ccco1	20µM	0	0	0	0
CC(NC(=O)c1ccccc1Br)C1CC2CCC1C2 (centres undefined)	-	-	-	-	0
Cc1cc(/C=C2\SC(=S)NC2=O)c(C)n1-c1cccc(O)c1	?	?	0	0	?
Cc1ccc(NC(=O)c2ccc(-c3nn(C)c(=O)c4ccccc34)cc2)c(C)c1	0	8.9µM	0	0	0
COC(=O)C1(C)COP(=O)(Nc2ccc(OC)cc2)OC1 (centres undefined)	-	-	-	-	0
Cc1ccc(S(=O)(=O)N2[C@@H](c3cccc(Cl)c3)C(C(=O)O)=CC[C@H]2c2ccc3c(c2)OCO3)cc1	-	-	-	-	0
SMILES	Sfp PPTase inh	ALDH1A1 block	VP16 counter	RORgamma inh	PLK1 PBD block
COc1ccc(N2CCC(CNC(=S)Nc3c(C)cc(C)cc3C)C2)cc1 (centres undefined)	?	-	7.08µM	1.41µM	11.9µM
Cc1cc2ncn(CCOc3ccccc3)c2cc1C	0	0	0	12.6µM	0
CC(=O)c1cc(C(=O)Nc2ccc3ccccc3c2)c(C)o1	0	-	0	0	0
CCNC(=O)C1(C)CCCN(C(=O)c2cc3ccccc3s2)C1 (centres undefined)	-	-	-	-	0
N#Cc1c(C(F)(F)F)cc(-c2ccccc2)nc1SCC(=O)Nc1sc2c(c1C#N)CCC2	0	0	0	0	30µM
Cc1ccc(C(=O)O)cc1NC(=O)CCc1c(C)noc1C	-	-	-	-	0
CCCNC(=O)C1(C)CCCN(Cc2ccc(-c3ccccc3)cc2)C1 (centres undefined)	-	-	-	-	0
CCn1c(CNC(=O)c2ccc(OC)cc2)nnc1SCC(=O)c1ccccc1	?	13µM	0[0.365 µM]	0	0
CS(=O)(=O)Nc1cccc(-c2cncnc2NCc2ccccc2)c1	0	0	0	0	-
CCC(C)[C@H]1CNC(=S)N1CCC12CC3CC(CC(C3)C1)C2 (some centres undefined)	0	-	2.8µM	0.89µM	0
Cc1ccccc1CSCC(=O)c1c(N)n(CC(C)C)c(=O)n(C)c1=O	0	28µM	0	0	0
CCOc1ccc(OCCSc2nnnn2-c2ccccc2)cc1	0	14µM	0	?	?
